Source: PubChem BioAssay (EPA / NIEHS)
Results filed as inconclusive are left out. The source made the active and inactive calls. Rule for the calls: active = hit-call score of the fitted dose curve at least 0.9, where 1 is the maximum; inconclusive = response in the unintended direction; inactive = score below 0.9.

Columns and labels:
[1] = TOX21_p53_BLA_p2_viability: Viability Assessment in the Tox21 HCT-116 p53 Agonism Beta-lactamase Assay, Phase 2 (AID 2283591);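 note: actives lower the ATP signal meaning cytotoxicity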
In short: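 HCT116 p53-bla cells, 4000/well, dosed after 5 h plating (217-fold dilution of DMSO stocks) and incubated 16 h at 37C. Viability taken as cellular ATP by CellTiter-Glo luminescence after 30 min RT; signal loss marks cytotoxicity.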

[2] = molecular target: Cellular tumor antigen p53 (Homo sapiens) (UniProt P04637); assay: TOX21_p53_BLA_p2_ratio: Tox21 HCT-116 p53 Agonism Beta-lactamase Assay, Ratio, Phase 2 (AID 2283592)
Sequence of Cellular tumor antigen p53 (Homo sapiens) (P04637 whole entry, looked up): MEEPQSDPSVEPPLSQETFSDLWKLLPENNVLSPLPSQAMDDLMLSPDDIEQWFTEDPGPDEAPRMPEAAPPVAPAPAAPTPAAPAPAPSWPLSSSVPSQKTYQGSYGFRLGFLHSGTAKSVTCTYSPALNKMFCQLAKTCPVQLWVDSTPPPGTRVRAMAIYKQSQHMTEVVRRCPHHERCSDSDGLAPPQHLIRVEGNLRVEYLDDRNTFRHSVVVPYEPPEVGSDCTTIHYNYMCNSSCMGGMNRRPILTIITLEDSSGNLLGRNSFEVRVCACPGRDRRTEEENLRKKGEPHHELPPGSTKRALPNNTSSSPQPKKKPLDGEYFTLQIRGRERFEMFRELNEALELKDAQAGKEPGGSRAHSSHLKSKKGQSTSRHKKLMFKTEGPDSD
In short: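 An inducible beta-lactamase reporter in HCT116 cells signals p53 pathway activation. After 16 h chemical exposure at 37C, cells load CCF4-AM substrate for 2 h at room temperature; activity is the cleaved/uncleaved emission ratio relative to DMSO.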

[3] = molecular target: Cellular tumor antigen p53 (Homo sapiens) (UniProt P04637); assay: TOX21_p53_BLA_p5_ratio: Tox21 HCT-116 p53 Agonism Beta-lactamase Assay, Ratio, Phase 5 (AID 2283599)
In short: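 HCT-116 p53-bla cells (4000/well) plated 5 h, dosed with compound (217-fold DMSO dilution) for 16 h at 37 C; CCF4-AM substrate 2 h at room temperature. Activity is the 460/530 nm emission ratio (405 nm excitation), fitted in gain-of-signal direction versus DMSO.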

[4] = TOX21_p53_BLA_p5_viability: Viability Assessment in the Tox21 HCT-116 p53 Agonism Beta-lactamase Assay, Phase 5 (AID 2283600)
In short: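 Counter-readout for cytotoxicity: ATP-dependent luminescence from CellTiter-Glo, read in the beta-lactamase wells after 30 min at RT, following a 16 h compound exposure at 37C.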

[5] = molecular target: Cellular tumor antigen p53 (Homo sapiens) (UniProt P04637); assay: TOX21_p53_BLA_p4_ratio: Tox21 HCT-116 p53 Agonism Beta-lactamase Assay, Ratio, Phase 4 (AID 2283601)
In short: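 HCT-116 p53 beta-lactamase reporter cells (4000/well) preincubated 5 h, then compound (217-fold dilution of DMSO stock) for 16 h at 37C. CCF4-AM substrate added 2 h at room temperature; 460/530 nm emission ratio fitted upward versus DMSO.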

[6] = TOX21_p53_BLA_p4_viability: Viability Assessment in the Tox21 HCT-116 p53 Agonism Beta-lactamase Assay, Phase 4 (AID 2283597);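 note: hits lower the luminescence signal meaning cytotoxicity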
In short: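 Compound exposure of HCT116 cells lasts 16 h at 37C, 5% CO2, with DMSO stocks diluted 217-fold. Cellular ATP is then quantified by CellTiter-Glo luminescence after 30 min at room temperature.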

[7] = TOX21_p53_BLA_p3_viability: Viability Assessment in the Tox21 HCT-116 p53 Agonism Beta-lactamase Assay, Phase 3 (AID 2283593);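 note: cells exposed to compound for 16 h before reading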
In short: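 HCT116 cells, 4000/well, dosed 5 h after plating by pin transfer (217-fold dilution from DMSO stock) and incubated 16 h at 37C, 5% CO2. Viability read as ATP luminescence with CellTiter-Glo after 30 min at room temperature.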

[8] = molecular target: Cellular tumor antigen p53 (Homo sapiens) (UniProt P04637); assay: TOX21_p53_BLA_p3_ratio: Tox21 HCT-116 p53 Agonism Beta-lactamase Assay, Ratio, Phase 3 (AID 2283596)
In short: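 HCT116 p53-bla cells (4000/well) given compound in DMSO (217-fold dilution) after 5 h, incubated 16 h at 37C. CCF4-AM substrate 2 h at room temperature; 460/530 nm emission ratio, gain fitted against DMSO.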

THRA (gene 7067) = THRA (gene 7067) (UniProt P10827); assay: TOX21_TRA_COA_Antagonist_Followup_ratio: Tox21 Thyroid Hormone Receptor alpha Antagonism through Coactivator Recruitment Follow-Up Assay, Ratio (AID 2283953)
Sequence of THRA (gene 7067) (P10827 whole entry, looked up, the tested form may be a part): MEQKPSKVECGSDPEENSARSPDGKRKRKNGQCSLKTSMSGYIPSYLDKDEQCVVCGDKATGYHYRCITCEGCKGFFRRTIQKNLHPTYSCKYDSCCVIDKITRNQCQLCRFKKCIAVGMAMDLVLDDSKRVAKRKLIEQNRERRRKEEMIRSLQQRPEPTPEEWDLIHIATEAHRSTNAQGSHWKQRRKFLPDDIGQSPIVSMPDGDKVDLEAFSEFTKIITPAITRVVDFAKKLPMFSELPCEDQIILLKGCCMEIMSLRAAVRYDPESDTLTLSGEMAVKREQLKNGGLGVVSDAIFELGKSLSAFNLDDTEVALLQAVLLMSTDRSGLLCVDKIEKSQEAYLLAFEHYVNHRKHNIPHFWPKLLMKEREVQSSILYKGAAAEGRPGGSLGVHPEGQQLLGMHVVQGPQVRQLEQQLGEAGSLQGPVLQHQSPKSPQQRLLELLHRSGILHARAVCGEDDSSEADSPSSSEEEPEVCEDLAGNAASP
In short: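 This follow-up to the GH3 luciferase screen checks specificity in a cell-free format. It measures SRC-2 coactivator peptide binding to TRα LBD by TR-FRET and scores loss of ratio signal relative to DMSO.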

THRB (gene 7068) [9] = molecular target: THRB (gene 7068) (UniProt P10828); assay: TOX21_TRB_BLA_Antagonist_Followup_ratio: Tox21 Thyroid Hormone Receptor beta Antagonism Beta-lactamase (BLA) Follow-Up Assay, Ratio (AID 2283958)
Sequence of THRB (gene 7068) (P10828 whole entry, looked up, the tested form may be a part): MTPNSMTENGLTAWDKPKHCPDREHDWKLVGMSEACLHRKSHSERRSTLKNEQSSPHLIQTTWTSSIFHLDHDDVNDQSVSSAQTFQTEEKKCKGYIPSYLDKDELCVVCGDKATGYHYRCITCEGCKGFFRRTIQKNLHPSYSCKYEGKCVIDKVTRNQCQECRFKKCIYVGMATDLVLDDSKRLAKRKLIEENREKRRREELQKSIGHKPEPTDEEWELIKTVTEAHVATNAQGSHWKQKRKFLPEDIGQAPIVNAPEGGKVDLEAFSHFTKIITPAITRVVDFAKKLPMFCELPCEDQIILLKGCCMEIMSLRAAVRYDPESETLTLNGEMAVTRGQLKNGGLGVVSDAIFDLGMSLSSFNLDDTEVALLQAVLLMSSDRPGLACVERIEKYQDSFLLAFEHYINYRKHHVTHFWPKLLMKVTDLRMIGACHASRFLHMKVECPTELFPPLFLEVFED
In short: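 In this antagonist-mode follow-up, a stably integrated GAL4-TRβ LBD fusion drives a UAS-beta-lactamase reporter in HEK293T cells. Loss of ratio signal relative to DMSO after 18 h treatment indicates activity; parallel CellTiter-Glo flags cytotoxicity.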

[10] = TOX21_TRB_BLA_Antagonist_Followup_viability: Viability Assessment in the Tox21 Thyroid Hormone Receptor beta Antagonism Beta-lactamase (BLA) Follow-Up Assay (AID 2283961)
In short: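 Cytotoxicity is measured in parallel with the antagonist-mode TRβ beta-lactamase screen, using ATP-coupled luciferase luminescence. Engineered HEK293T cells are treated for 18 h with 11-point compound series in triplicate.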

THRB (gene 7068) [11] = molecular target: THRB (gene 7068) (UniProt P10828); assay: TOX21_TRB_COA_Antagonist_Followup_ratio: Tox21 Thyroid Hormone Receptor beta Antagonism through Coactivator Recruitment Follow-Up Assay, Ratio (AID 2283967)
In short: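 Cell-free TR-FRET: GST-TRb LBD (5.0 nM) with fluorescein-SRC-2 peptide (200 nM) and Tb anti-GST antibody (2 nM), 0.10% BSA. 520:495 nm emission ratio normalized to DMSO (0%) and T3 (100%).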

Measured: outcome

CCCCCCCCN
inactive: [1] | [2] | [3] | [4]

Cc1c(Cn2ccnc2)c2ccccc2n1CCC(=O)O
inactive: [1] | [2] | [3] | [4] | [5]

CCCc1ncc(C[n+]2ccccc2C)c(N)n1
inactive: [1] | [2] | [6] | [4] | [5]

C=CCCCCCCCCCCCCCCCC
inactive: [1] | [2] | [6] | [5]

Nc1ccn(C[C@@H](CO)OCP(=O)(O)O)c(=O)n1
inactive: [1] | [2] | [3] | [4]

COc1ccc(N=[N+]([O-])c2ccc(OC)cc2)cc1
inactive: [1] | [2] | [3]

CCN(O)CC
inactive: [1] | [7] | [8] | [6] | [3] | [4] | [5]

CC(=NO)C(C)=NO
inactive: [1] | [7] | [8] | [6] | [3] | [4] | [5]

O=S(=O)(O)c1ccc2c(N=Nc3ccc(S(=O)(=O)O)c4ccccc34)c(O)c(S(=O)(=O)O)cc2c1
inactive: [1] | [7] | [8] | [6] | [3] | [4] | [5]

C[C@@H]1C[C@H]2[C@@H]3CCC4=CC(=O)C=C[C@]4(C)[C@@]3(Cl)[C@@H](O)C[C@]2(C)[C@@]1(OC(=O)c1ccco1)C(=O)CCl
not listed: [2]
inactive: all other assays above

CCCN(CCC)C(=O)C(CCC(=O)OCCCN1CCN(CCOC(=O)Cc2c(C)n(C(=O)c3ccc(Cl)cc3)c3ccc(OC)cc23)CC1)NC(=O)c1ccccc1 (centres undefined)
inactive: [1] | [7] | [8] | [6] | [3] | [5]

CC(C)(C)C(=O)O
inactive: [1] | [7] | [8] | [6] | [3] | [4] | [5]

CCc1ncnc2cc(OC)c(OC)cc12
inactive: [1] | [7] | [8] | [6] | [3] | [4] | [5]

CC(=O)O[C@H]1C[C@@H]2CC[C@@H]3[C@H](CC[C@@]4(C)[C@H]3C[C@H]([N+]3(C)CCCCC3)[C@@H]4OC(C)=O)[C@@]2(C)C[C@@H]1[N+]1(C)CCCCC1
inactive: [1] | [7] | [8] | [6] | [3] | [4] | [5]

CC(C)(C)NCC(O)COc1ccc(NC(=O)NC2CCCCC2)cc1 (centres undefined)
inactive: [1] | [7] | [8] | [6] | [4]
